NPC1 promoter act – activates the NPC1 promoter. Potency, µM (doses to about 9.22 µM), inactives show top-dose activation, usual class: activators. 2.4% of 320,000 active. AID 485313. Huh7 NPC1 promoter luciferase reporter, 24 h; further: % of control where 0% means no effect; nearly all actives have a fitted effect of over 60% in size
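Huh7 cells stably carrying NPC1 promoter–luciferase, plated in Opti-MEM with 10% FBS for 2 h, were exposed to compound in DMSO for 24 h at 37 °C; luciferase reagent was added for 10 min and luminescence read.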
KinaseGlo FLuc – blocks Kinase-Glo luciferase, a counter-screen artifact | Potency, µM (doses to about 38.3 µM), for the others: top-dose activity change, negative = inhibition, hits mostly inhibitors | AID 1379 | 0.28% of 200,000 active | Kinase-Glo luciferase, ATP luminescence, 8 min | Q27757; further: on the % scale 0 is the no-effect control and ±100 the full control effect; nearly all actives have a fitted effect of over 60% in size
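Substrate mix (final 50 mM imidazole pH 7.2, 50 mM KCl, 7 mM MgCl2, 10 uM ATP, 0.01% Tween 20, 0.05% BSA) plus pin-tool compound, then Kinase-Glo detection mix; 8 min ambient, luminescence read.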
FLuc counter – inhibits or activates purified firefly luciferase, miR-21 counter-screen | AID 588342 | purified FLuc, Km substrates, luminescence inhibition | Potency, µM (series often up to 57.5 µM), for the others: at the highest dose activity change, negative = inhibition, actives largely listed as inhibitors | 6.9% of 360,000 active | P08659;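 further: plate controls were vehicle for no effect and reference inhibitor for full effect; nearly all actives have a fitted effect of over 55% in size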
Target sequence (P08659 whole entry, looked up): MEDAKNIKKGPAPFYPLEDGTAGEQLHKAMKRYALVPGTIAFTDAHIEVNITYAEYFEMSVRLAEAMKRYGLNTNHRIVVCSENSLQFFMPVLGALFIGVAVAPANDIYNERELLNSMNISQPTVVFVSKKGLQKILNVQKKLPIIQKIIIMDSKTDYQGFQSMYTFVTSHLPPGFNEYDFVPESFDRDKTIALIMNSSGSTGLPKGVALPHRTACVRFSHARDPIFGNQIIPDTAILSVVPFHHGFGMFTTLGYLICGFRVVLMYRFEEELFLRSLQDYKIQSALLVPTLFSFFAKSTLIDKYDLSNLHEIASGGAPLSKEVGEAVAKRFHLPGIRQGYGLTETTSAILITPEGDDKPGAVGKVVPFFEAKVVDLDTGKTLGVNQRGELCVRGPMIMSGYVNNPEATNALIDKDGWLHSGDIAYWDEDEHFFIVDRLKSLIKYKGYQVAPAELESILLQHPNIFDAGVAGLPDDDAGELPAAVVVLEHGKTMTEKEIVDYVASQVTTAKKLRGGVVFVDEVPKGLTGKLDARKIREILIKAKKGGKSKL
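Purified P. pyralis luciferase (10nM final) with 10uM D-luciferin and 10uM ATP (Km levels) in 50mM Tris acetate pH 7.5, 10mM Mg acetate, 0.01% Tween-20, 0.05% BSA; qHTS 6-point titration, ~60 µM downward; luminescence read.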
SMN2 splice up – enhancers of SMN2 splice variant expression; 2.8% of 210,000 active; Potency, µM (highest dose often 46.1 µM), inactives show top-dose activity change, positive = activation, actives largely listed as activators; HEK293 SMN2-luciferase splicing reporter, luminescence, 30-36 h; AID 1458; further: % of control where 0% means no effect; nearly all actives have a fitted effect of over 55% in size
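HEK293 cells carry an SMN2 […]–luciferase reporter in which exon 7 inclusion puts luciferase in frame. Cells were plated 10-12 h before compound addition, then incubated 30-36 h at 37C. ONE-Glo luminescence was read; sodium butyrate at 4.5 mM final served as control.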
Rab9 prom act – activates the Rab9 promoter; Huh7 Rab9 promoter-luciferase reporter, luminescence, 24 h; Potency, µM (top dose mostly 9.22 µM), for the others: top-dose activation, negative = inhibition, hits mostly activators; 2.8% of 320,000 active; further: % of control where 0% means no effect; nearly all actives have a fitted effect of over 60% in size
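Stable Rab9-luc Huh7, 1500 cells/well, 2 h settle; cmpd in DMSO, 24 h, 37 °C/5% CO2; luciferase reagent 10 min RT; luminescence.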
Numbers without * were called inactive; ? = inconclusive; · = not tested or not shown; [ ] = another dose, or the depositor's remark. This is a sample that favours compounds with a hit; in the whole collection about 7.3% have one here. The call rests on the fitted dose curve; in most records, active means well fitted curve in the direction sought with a large enough effect; inconclusive means small, poorly fitted or top-dose-only effect, or another doubt; inactive means no such curve, though single readings can be large; an effect the other way counts as inactive or inconclusive. Potency means the concentration at half of the fitted maximal effect.

SMILES	NPC1 promoter act	KinaseGlo FLuc	FLuc counter	SMN2 splice up	Rab9 prom act
COc1ccc(C(=O)Nc2cccc(C(=O)N/N=C/c3ccc(OC)cc3OC)c2)cc1	?	·	1.9µM*	·	4µM*
O=C(O)Cc1ccc(NC2(c3ccccc3)C(=O)c3ccccc3C2=O)cc1	·	·	-11%	·	·
COc1ccc(CNC(=O)Cn2ncn3cccc3c2=O)cc1	?	-11%	21µM*	11µM*	1.6µM*
COc1cccc(Nc2nnc(SCC(=O)N(CC(C)C)CC(C)C)s2)c1	-2%	·	11µM*	·	-15%
Cc1ccccc1OCC(=O)N/N=C/c1ccc2c(c1)OCCO2	1%	-2%	27µM*	12%	-1%
CC(=O)Nc1ccc(N=Nc2ccccc2)cc1	2.8µM*	1%	6µM*	10µM*	2.8µM*
COc1ccc2nc(NC(=O)C3CCCO3)sc2c1 (stereo unspecified)	1.1µM*	-4%	9.5µM*	·	?
CCCc1ccc2oc(C(=O)N(C)Cc3cnccn3)c(C)c2c1	2%	·	-5%	·	1%
O=C(O)c1cccc(OCc2ccccc2Cl)c1	?	2%	9.5µM*	·	?
CCc1ccccc1NC(=O)CSC1=Nc2ccccc2C2=NC(Cc3ccccc3)C(=O)N12 (stereo unspecified)	·	·	-6%	·	·
O=C1CC(/C=C/c2ccc(Cl)cc2)=Nc2ccccc2N1	2.2µM*	-10%	4.3µM*	·	1.3µM*
Cc1nc2cc(NC(=O)C3COc4ccccc4O3)ccc2s1 (stereo unspecified)	?	-8%	12µM*	·	?
CCCCCCCCCCOCCC(=O)O	·	1%	·	-3%	·
Cc1ccsc1C(=O)OCc1csc(-c2ccccc2)n1	?	?	0.6µM*	16µM*	4µM*
CC(=O)N/C(N)=N/c1nc(=O)c2ccccc2s1	?	·	13µM*	·	2.5µM*
c1nnc(-c2ccc3c(c2)OCO3)o1	-1%	1%	-5%	0%	-1%
CCOc1ccc(-c2cc(NC(=O)c3cccc(Cl)c3)c(C(=O)OC)s2)cc1	·	·	0%	14%	·
CN(C)c1ccc(/C=N/NC(=O)CNC(=O)c2ccc3c(c2)OCCO3)cc1	-6%	6%	?	-10%	-7%
O=C(c1ccccc1)c1nnc(-c2ccncc2)o1	-3%	?	9.5µM*	5%	2%
O=c1/c(=C/c2ccccn2)sc2nc3ccccc3n12	?	13µM*	0.13µM*	13µM*	?
Cc1[nH]c2ccccc2c1C(=O)C(=O)NC1CC1	?	·	9.5µM*	·	1.3µM*
Cc1cccc(-n2c(C)cc(C(=O)NC3CCCCC3)c2C)c1	?	-1%	21µM*	?	3.5µM*
CCN1CCN(C(=O)c2ccc(-c3nc4ccccc4s3)s2)CC1	?	-6%	?	11µM*	2.2µM*
COc1cccc(CNCCSc2nnnn2C)c1OCc1ccccc1	·	·	-5%	?	·
C[N+](C)(C)c1ncnc2c1ncn2[C@@H]1C[C@H](O)[C@@H](CO)O1	·	-3%[7.66 µM]	·	-11%[9.22 µM]	·
SMILES	NPC1 promoter act	KinaseGlo FLuc	FLuc counter	SMN2 splice up	Rab9 prom act
CCOC(=O)Cc1cc(=O)n(-c2nc3ccccc3s2)[nH]1	-4%	-10%	24µM*	12%	6%
COc1cc([N+](=O)[O-])ccc1NC(=O)N1CCC2(CC1)Nc1cc(F)ccc1-n1cccc12	·	·	5%	·	·
CCCCc1ccc(NC(=O)CC(C)C)cc1	?	-6%	19µM*	?	?
CCOC(=O)N/N=C/c1cc(C)n(-c2cccc3ccccc23)c1C	-1%	1%	?	8%	0%
COc1cccc(Cn2cnc3c(sc4nc(C)cc(C)c43)c2=O)c1	-5%	·	5%	·	2%
COc1ccc(Nc2nc(N)c([N+](=O)[O-])c(NCCO)n2)cc1	17%	·	?	·	1%
Cc1cc(/C=C2\SC(=S)NC2=O)cc(C)c1O	2%	·	8.5µM*	·	-2%
Cc1cc(/C=N/NC(=O)c2ccc(O)cc2)c(C)n1CC(C)C	23%	·	6µM*	·	?
Cc1ccccc1CN1C(=O)c2ccccc2S(=O)c2ccc(C(=O)NCc3ccc4c(c3)OCO4)cc21 (stereo unspecified)	·	·	4%	3%	·
Cc1nc2c3ccccc3nc(NNC(=O)CCC(=O)N3CCN(c4cccc(Cl)c4)CC3)n2n1	·	·	?	24%	·
COc1ccc(NC(=O)N2CCN(S(=O)(=O)c3ccc4c(ccn4C)c3)CC2)c(OC)c1	·	·	-4%	·	·
COc1ccc(C)cc1C1=Nc2ccccc2C1(C)C	-3%	-6%	-5%	-39%	2%
CN(C)c1ccc(/C=N/NC(=S)NCc2ccco2)cc1	10%	0%	?	-3%	-2%
Cc1ccc(NC2=Nc3ccccc3CS2)cc1	0.32µM*	·	0.48µM*	·	0.32µM*
CC(C)CC(=O)Nc1ccc(C(=O)Nc2cccc(O)c2)cc1	30%	-4%	17µM*	·	?
S=c1[nH]nc(-c2ccncc2)n1/N=C/c1cn(-c2ccccc2)nc1-c1ccccc1	21%	·	2.7µM*	·	?
BrC(=C\c1ccccc1)/C=N/Nc1nc2ccccc2[nH]1	21%	-1%	2.7µM*	-10%	18%
CN1CCCN(C(=O)c2ccccc2Cl)CC1	-3%	·	-2%	·	4%
COC(=O)c1ccccc1NC(=O)c1nn(C)c2c1COc1ccccc1-2	·	·	-4%	·	·
COc1ccc(C(=O)Nc2cc(S(=O)(=O)c3ccc(Cl)cc3)c(O)c(C)c2C)cc1	·	·	8.5µM*	15%	·
CCCN(CCC)C(=O)Cn1nnc2sc(-c3ccccc3)cc2c1=O	·	·	-1%	-6%	·
CCOC(=O)c1ccc(NC(=O)c2c(NCc3cc(OC)ccc3OC)sc3c2CCC3)cc1	·	·	-4%	·	·
CCNC(=S)Nc1sc2c(c1C#N)CCC(C)C2 (stereo unspecified)	1%	·	?	·	-5%
COc1ccc(C(=O)/C=C/N(C)C)cc1	5%	-5%	-20%	25%	14%
COc1ccc(-n2cc3ccc([N+](=O)[O-])cc3n2)cc1	0.71µM*	·	0.95µM*	·	0.45µM*
SMILES	NPC1 promoter act	KinaseGlo FLuc	FLuc counter	SMN2 splice up	Rab9 prom act
CCc1ccc(-n2c(=O)c3sc4ccccc4c3n(CC(=O)N(CC)Cc3ccccc3)c2=O)cc1	·	·	4%	0%	·
COc1ccc(OC)c(C2c3c(-c4ccc(Br)cc4)n[nH]c3C(=O)N2c2ccc(Cl)cc2)c1 (stereo unspecified)	·	·	1%	-16%	·
COC(=O)C1CCN(C(=O)c2ccc3nc(-c4cccc(OC)c4)oc3c2)CC1	1.8µM*	·	21µM*	·	2µM*
Nc1ccc(C(=O)Oc2ccc([N+](=O)[O-])cc2)cc1	5%	·	3.4µM*	·	14%
COc1ccc(-c2cc(C(=O)O)c3sc(N4CCCCC4)nc3n2)cc1OC	1%	0%	4.8µM*	4%[1.84 µM]	10%
Cc1ccc(OCC(=O)c2cc(C)n(C)c2C)c([N+](=O)[O-])n1	14%	-11%	?	?	?
Cc1nnc(SCc2cc(=O)n3c(C)cccc3n2)s1	·	·	1%	·	·
